This note sets out measurements from PubChem BioAssay (NCI).

This is part of a sample that, as a whole, favours compounds with a hit. Of some 83,000 tested, about 20% had one in any assay.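 Treatment: one concentration, 48 hours, 96-well format. Scoring: percent growth, with anything below 10 considered active.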 The source made the active and inactive calls.

The subject of the experiment is NCI-H226 lung. The experiment in a line: NCI-60 one-dose screen, 48 h (100 = growth as untreated, 0 = no growth, -100 = all killed). The conditions noted are these: 10 µM unless noted. The protocol: Growth inhibition of the NCI-H226 human Non-Small Cell Lung tumor cell line is measured as a screen for anti-cancer activity. Cells are grown in 96 well plates and exposed to the test compound for 48 hours. Compounds are tested at a single concentration, which is 10^-5 M for most compounds. The reported endpoint is percent growth (GI% or GIPRCNT), where numbers from 0 - 100% represent growth inhibition, and numbers from -100% - 0 represent cell death. For example, a value of 40 represents 60% growth inhibition. A value of 0 means no net growth occurred over the course of the experiment. A value of -40 indicates 40% of cells at the beginning of the experiment died by the end of the experiment. A value of -100 means all cells are dead at the end of the experiment.
NCI-60 Human Tumor Cell Lines Screen was performed using the standard one-dose NCI protocol, which is described in more detail at https://dtp.cancer.gov/discovery_development/nci-60/default.htm.
Compounds with GIPRCNT values below 10 were considered active. Activity score was based on GIPRCNT using the following formula: […]
Score is 0 for GIPRCNT values of 100 or above, 50 for GIPRCNT values of 0, and 100 for GIPRCNT values of -100.
Consider `CCCCCCn1c(O)c(N=Nc2nc(-c3cc4ccccc4oc3=O)cs2)c2ccccc21`, for which the growth is 67.8% (inactive). The same measure for `COc1cc2c(c(OC)c1OC)C(=O)CC(c1cccc(NC(=O)c3cccc(NC(=O)[C@H](C)NC(=O)OC(C)(C)C)c3)c1)O2` (stereo not given in full): 53.1% (inactive). `Brc1ccc(N/N=C/c2c[nH]c3ccc(Br)cc23)nc1`: the growth was 3.09% (active). `COc1ccc2oc3c4[nH]c5ccccc5c4c4c(c3c2c1)C(=O)N(C(=O)OC(C)(C)C)C4=O`: the growth was -1.92% (active). Regarding `CC(C)c1ccc2c(N)c(C(=O)Nc3cccc(C(F)(F)F)c3)sc2n1`, the growth is 69.3% (inactive). The same measure for `CC(=O)Nc1cccc(Nc2nc(N[C@H]3CCCc4ccccc43)c3ccccc3n2)c1`: 111% (inactive); for `COc1cc2c(c(OC)c1OC)C(=O)CC(c1cccc(NC(=O)c3cc(NC(=O)[C@H](CO)NC(=O)OC(C)(C)C)ccc3Cl)c1)O2` (stereo not given in full): 33% (inactive); for `Cc1ccc([C@H]2C(C(=O)c3ccc(Cl)cc3)C3(N[C@@H]2c2ccccc2)C(=O)Nc2ccc(Br)cc23)cc1` (stereo not given in full): 66.7% (inactive). In the case of `Cc1ccc2c(N)c(C(=O)Nc3ccc(-c4ccccc4)cc3)sc2n1`, the growth was 45.1% (inactive). Consider `C=C1CC[C@@H]2[C@]3(C)COC(c4cn[nH]c4-c4cccc(Cl)c4)O[C@@H]3CC[C@@]2(C)[C@@H]1C/C=C1/C(=O)OCC1O` (stereo not given in full), for which the growth is -91.1% (active).

On to `Cn1cc(-c2nnc(N)nc2-c2c[nH]c3ccc(F)cc23)c2cccnc21`, for which the growth is 72.4% (inactive). The same measure for `C=C1CCC2C3(C)COC(c4ccco4)OC3CCC2(C)C1CC(Sc1ccccc1)C1=CCOC1=O` (stereo not given): 31.5% (inactive); for `S=c1c2ccccc2nc2n1CCc1c-2[nH]c2ccccc12`: 30.8% (inactive). In the case of `O=C(CCN1C(=O)/C(=C/c2ccc(F)cc2)SC1=S)N1CCOCC1` it was 74.2% (inactive); in that of `C=C1CC[C@@H]2[C@]3(C)COC(c4ccccc4)O[C@@H]3CC[C@@]2(C)[C@@H]1C/C=C1/C(=O)OCC1OC(C)=O` (stereo not given in full), -79.8% (active). The same measure for `Cc1ccccc1[C@H]1C(C(=O)c2ccc(Cl)cc2)C2(N[C@@H]1c1ccccc1)C(=O)Nc1ccccc12` (stereo not given in full): -55.2% (active); for `O=C1CC(Sc2n[nH]c(-c3ccncc3)n2)C(=O)N1c1ccc(Br)cc1` (stereo not given): 117% (inactive). On to `Cn1cc(-c2nc(N)nnc2-c2c[nH]c3ccc(Br)cc23)c2cc(Br)cnc21`, for which the growth is 11.9% (inactive). In the case of `Cc1cc2nc3c([nH]c2cc1C)c1ccc(=O)cc1n3CCN(C)C` it was 59% (inactive); in that of `Cn1cc(-c2cc(N)n3nc(-c4cn(C)c5ccccc45)cc3n2)c2cc(Br)ccc21`, 2.38% (active); in that of `Cc1c(C(=O)NNC(=O)c2ccc(Cl)cc2)nnn1-c1ccc(Br)cc1`, 97.1% (inactive). The same measure for `N#Cc1cnn(C(=O)c2ccccc2Br)c1NC(=O)c1ccc(Br)cc1Cl`: 99.2% (inactive); for `S=C(Nc1ccccc1)Nc1ccc(OCc2nc3ccccc3[nH]2)cc1`: 79.9% (inactive). For the compound `CCOC(=O)C(N=Nc1ccc(S(=O)(=O)N=C(N)N)cc1)C(C)=O` (stereo not given), the growth was 95.1% (inactive). With `Nc1cccc(SCc2cc3ccccc3[nH]c2=O)c1`, the growth is 69.8% (inactive).

Consider `COc1ccc(NC(=O)[C@H](CO)NC(=O)OC(C)(C)C)cc1C(=O)Nc1cccc(C2CC(=O)c3c(cc(OC)c(OC)c3OC)O2)c1` (stereo not given in full), for which the growth is 48.1% (inactive). The same measure for `Cc1ccc([C@H]2C(C(=O)c3ccc(Cl)cc3)C3(N[C@@H]2c2ccccc2)C(=O)Nc2ccccc23)cc1` (stereo not given in full): 45.5% (inactive); for `N#Cc1c(-c2ccccc2Cl)cc(-c2c[nH]c3ccccc23)[nH]c1=O`: 64.3% (inactive). The same measure for `CCOC(=O)C1=C(N)N(c2ccccc2)C2=C(C(=O)CC(C)(C)C2)C1c1ccc(N2CCOCC2)cc1` (stereo not given): 89.8% (inactive). With `CCN(CC)c1ccnc(CNCCSC(c2ccccc2)(c2ccccc2)c2ccc(C)cc2)c1`, the growth was -73.3% (active).

Regarding `CCOC(=O)/C=C/c1cccc2c1C(=O)NC(C)(c1cc3cc(Br)ccc3oc1=O)N2` (stereo not given), the growth was 43.3% (inactive). In the case of `CC1(c2cc3cc(Cl)ccc3oc2=O)NC(=O)c2c(/C=C/C(=O)OC3CC4CCC3(C)C4(C)C)cccc2N1` (stereo not given) it was 67% (inactive); in that of `CCS(=O)(=O)N1CCCC(C(=O)Nc2nc3ccc(NC(=O)c4ccc(F)c(OC)c4F)cc3s2)C1` (stereo not given), 48% (inactive); in that of `Cn1cc(-c2cc3nc(-c4c[nH]c5ccc(Cl)cc45)cc(N)n3n2)c2ccccc21`, -33.8% (active). The same measure for `CC(/C=C1\SC(=S)N(CCCC(=O)NC(CC(C)C)C(=O)O)C1=O)=C\c1ccccc1` (stereo not given): 91.1% (inactive); for `Cc1ccc(C(=O)CSc2nc3ccc(C)cc3c(=O)n2-c2ccc(F)cc2)cc1`: 15% (inactive).

As for `COc1ccccc1C(=O)NN1C(=O)/C(=C/C2=Cc3ccccc3OC2)SC1=S`, the growth is 98.9% (inactive). In the case of `Cc1cccc(NC(=O)CN2CCN(c3ncnc4c3cnn4-c3ccccc3)CC2)c1` it was 84.8% (inactive). In the case of `C=CC(=O)Nc1ccc(C)c(Oc2ccc(Cl)cc2)c1` it was 41.7% (inactive); in that of `COc1cc(NC(=O)c2cccc(C3CCc4c(cc(OC)c(OC)c4OC)O3)c2)cc(OC)c1OC` (stereo not given), 21.4% (inactive).
